# Compound activity (PubChem BioAssay)
# Rows were chosen to be rich in hits. Some 1% of all compounds tested hit in one or more screens of this group.
# FadD28 binding = M. tuberculosis FadD28 bisubstrate binding inhibition | FadD28 bisubstrate probe binding, fluorescence polarization | 360,000 compounds, 0.22% hits | inhibition, % at 12.5 µM; in the data active = inhibition above about 8.5%, passing the limit was not always enough; inconclusive = no clear call, values can overlap the other calls
# Mtb hypoxia rep = inhibitors of hypoxia-regulated fluorescent reporter in Mycobacterium tuberculosis; 300,000 compounds, 0.1% hits; fluorescence inhibition, % (no concentration beside the values); AID 1159583; M. tuberculosis hypoxia-regulated fluorescent reporter, fluorescence; in the data active = fluorescence inhibition mostly above about 23%, no sharp cut-off; inactive = mostly below about 17%
# TcdB GH inh = blocks C. difficile toxin B glycohydrolase activity. inhibition, % at 9.99 µM. TcdB glycohydrolase enzymatic assay, plate reader. 350,000 compounds, 0.24% hits. P18177. AID 652162; in the data active = inhibition above about 10%
# Mtb BioA inh = blocks M. tuberculosis BioA enzyme activity. inhibition, % at 9.99 µM. purified M. tuberculosis BioA enzyme, plate reader. 360,000 compounds, 0.096% hits; in the data active = inhibition above about 40%; inconclusive = no clear call, values can overlap the other calls
# PriA SSB inh = blocks PriA binding to SSB C-terminal tail; inhibition, % at 33 µM; AID 1272365; 430,000 compounds, 0.6% hits; AlphaScreen SSBct-PriA binding, biotinylated peptide; in the data active = inhibition mostly above about 37%, no sharp cut-off; inactive = mostly below about 20%;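 note: plate controls were negative control peptide for no effect and reference peptide for full effect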
# PrP UTR inh = inhibition of PrP 5' UTR reporter expression; cell-based PrP 5' UTR mRNA reporter, plate reader; inhibition, % (no concentration beside the values); 340,000 compounds, 0.35% hits; AID 488862; in the data active = inhibition above about 52%; note: 0 = median of the neutral control wells
# An asterisk follows results filed as active; i = inactive; u = inconclusive; x = no result given; + = active, no number; ! = not active in a repeat.
SMILES,FadD28 binding,Mtb hypoxia rep,TcdB GH inh,Mtb BioA inh,PriA SSB inh,PrP UTR inh
C/C(=C1/SC(N2CCCC2)=NC1=O)c1ccc(Br)cc1,-4.9,75.7*,x,x,-1.7,-23.2
COC(=O)CN1C(=O)NC2(CCCc3ccccc32)C1=O (stereo unspecified),-0.5,-2.9,-0.2,-3.0,-7.6,-9.4
COc1cc(N=Nc2ccccc2C(=O)O)ccc1O,-0.8,48.4*,-0.9,2.5,-6.6,-11.0
CC(=O)OCCNc1cc(N2CCN(C)CC2)c2noc3c2c1C(=O)c1ccccc1-3,3.0,53.8*,0.5,-14.6,70.0,-18.3
O=[N+]([O-])c1cc(S(=O)(=O)c2ccc(N3CCCCC3)c([N+](=O)[O-])c2)ccc1N1CCCCC1,-0.9,7.0,5.7,-2.7,42.0*,1.1
Cc1ccc(Oc2ccccc2NC(=O)CSCC(=O)Nc2cc(C)on2)cc1,-1.7,2.0,-0.7,2.0,6.1,-10.5
Cc1n[nH]c(=O)nc1Nc1ccc(O)cc1,-0.1,5.1,21.0*,0.0,-7.6,-14.4
Cc1cccc(NCc2ccc(O)c3ncccc23)c1C,-1.8,0.4,0.4,x,59.7*,-17.0
CN(C)CC(=O)N1[C@@H]2c3ccc(-c4ccccc4)c(=O)n3C[C@H]1[C@H](CO)[C@H]2C(=O)N1CCCCC1,x,x,-1.7,0.0,x,x
N#Cc1nc(-c2ccccc2Cl)oc1N1CCOCC1,-0.8,13.8,x,1.3,4.1,-3.2
COc1cc(/C=C/C(=O)NCCn2c(C)cc3ccccc32)cc(OC)c1OC,-2.6,2.4,0.5,0.5,48.4*,-1.8
Cc1cccc(NC(=O)Cn2c(=O)oc3ccccc32)c1,34.6*,x,x,-0.3,-23.5,-7.2
CC(C)N1CCc2c(sc(NC(=O)c3ccc([N+](=O)[O-])o3)c2C(N)=O)C1,-3.8,x,0.7,5.6,x,95.4*
COc1ccccc1-n1ccnc1SCC(=O)Nc1ccc2c(c1)OCCO2,x,x,x,x,5.0,x
COc1ccc(N(CC(=O)N2CCC(C)CC2)S(=O)(=O)c2c(C)nn(C)c2C)cc1,-1.2,0.6,0.0,-0.3,-10.4,-1.6
COc1cnc(-c2ccccn2)nc1NC(C)C,-2.7,18.4,0.6,x,95.0*,5.1
CC1CCCC(NC(=O)COC(=O)Cc2c[nH]c3ccccc23)C1C (stereo unspecified),-1.9,-5.4,3.2,x,-6.4,-10.3
O=C(COC(=O)c1cc([N+](=O)[O-])ccc1N1CCOCC1)NCc1ccccc1,-1.3,x,1.2,-0.1,x,x
COc1ccc(C(CCN2CCN(c3ccccc3)CC2)c2c(OC)cc(OC)c3c(-c4ccccc4)cc(=O)oc23)cc1 (stereo unspecified),-2.0,-6.8,0.8,-1.2,-1.3,-19.6
CCCCCCc1nnc(NC(=O)OCC)s1,-2.4,44.6*,x,1.7,-6.7,-14.1
CCCCCC(=O)N[C@@H](c1ccccc1)[C@@H](O)C(=O)O[C@H]1C[C@@]2(O)[C@@H](OC(=O)c3ccccc3)C3[C@](C)(C(=O)[C@H](OC(C)=O)C(=C1C)C2(C)C)[C@@H](O)C[C@H]1OC[C@@]31OC(C)=O (stereo partly specified),-3.6,x,0.0,-1.8,-2.2,43.2
O=C(CCN1CCCCC1)NCC[C@H]1CC[C@@H](NC(=O)C2CCOCC2)[C@@H](CO)O1,x,x,0.5,-0.5,x,x
COc1cc(NC(=O)Nc2cccc(Cl)c2)c(OC)cc1NC(=O)CN1CCCCC1,-4.7,11.2,x,-1.3,49.5*,-36.5
NC(=NOC(=O)c1ccc(Cl)c(Cl)c1)c1ccccn1,x,x,x,x,-4.7,x
O=C(NCC(c1ccc(F)cc1)N1CCOCC1)c1cccc(Br)c1 (stereo unspecified),-2.1,13.7,0.9,x,42.1*,-5.0
SMILES,FadD28 binding,Mtb hypoxia rep,TcdB GH inh,Mtb BioA inh,PriA SSB inh,PrP UTR inh
O=C(Nc1nc(-c2ccccn2)cs1)c1ccc(F)cc1,x,x,x,x,106.9*,x
Oc1ccc(Cc2ccc(O)c3ncccc23)c2cccnc12,x,x,x,x,72.4*,x
CCCN1CCCc2cc(CCNC(=O)C(C)(C)C)ccc21,x,x,x,x,51.0*,x
Cc1cccnc1NCc1ccc(O)c2ncccc12,-3.5,4.4,x,-0.1,57.0*,-0.9
O=C(COC(=O)c1ccc(O)cc1)Nc1cc(S(=O)(=O)N2CCCCCC2)ccc1Cl,-2.1,x,0.1,-0.3,x,x
COc1cc(OC)c2c(-c3ccccc3)cc(=O)oc2c1C(CCN1CCCC(C)C1)c1ccc(N(C)C)cc1 (stereo unspecified),-2.2,x,-9.3,-1.1,96.7*,-9.3
c1ccc2c(c1)ccc1cccnc12,x,x,x,x,29.4,x
COc1ccc(C(O)(C(C)C)C(CN2CCOCC2)c2ccc(Cl)cc2)cc1 (stereo unspecified),-5.3,7.7,-0.2,0.1,-7.8,18.2
CCCn1nnc(NC(=S)NC(=O)c2ccccc2OC)n1,-4.3,32.9*,1.0,-1.2,1.1,-19.1
CN1C(=O)c2cc(NC(=O)Nc3ccccc3Cl)ccc2OC[C@H]2O[C@@H](CC(=O)NCCCN3CCOCC3)CC[C@H]21,x,x,10.5*,1.6,x,x
CC(C)(C)c1ccc(NC(=O)c2ccc(Cl)cc2)c([N+](=O)[O-])c1,x,x,x,x,63.5*,x
